Screens deposited in PubChem BioAssay by National Center for Advancing Translational Sciences (NCATS).
HP1b binding inh = blocks HP1-beta chromodomain binding to methylated histone tails. P83916. AID 540317. Potency, µM (titrated, usually from 114 µM), inactives show top-dose activity change, negative = inhibition, hits mostly inhibitors. 390,000 tested, 0.56% active. AlphaScreen HP1-beta / biotin-H3K9me3 peptide binding; note: nearly all actives have a fitted effect of over 70% in size
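Compound inhibition of the preformed complex between 50 nM HP1-beta and 50 nM biotinylated H3K9me3 peptide was read by AlphaScreen. Buffer was PBS pH 7.4 with 0.01% Tween-20. Incubations ran 30 min at room temperature, with 10 ug/mL donor/acceptor beads.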
G9a inh = inhibitors of human histone lysine methyltransferase G9a | Q96KQ7 | G9a H3K9 monomethylation, AlphaScreen, 2 h | 350,000 tested, 8.8% active | Potency, µM (series often up to 102 µM), for inactives: at the highest dose activity, negative = inhibition, most hits filed as inhibitors | AID 504332; note: % is set by controls: 0 for no effect and ±100 for the full control effect; nearly all actives have a fitted effect of over 75% in size
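Signal arises when biotinylated H3K9 peptide, once monomethylated, bridges streptavidin donor and antibody-captured acceptor beads. Enzyme at 20 nM was preincubated 15 min with test compounds; peptide 500 nM and SAM 20 uM then reacted for 2 h.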
JMJD2A Tudor = inhibitors of human JMJD2A Tudor domain; O75164; AlphaScreen JMJD2A-Tudor / H3K4me3 peptide binding; 390,000 tested, 4.4% active; AID 504339; Potency, µM (series often up to 114 µM), for inactives: at the top dose activity change, negative = inhibition, most hits filed as inhibitors; note: % is set by controls: 0 for no effect and ±100 for the full control effect; nearly all actives have a fitted effect of over 50% in size
BAZ2B block = inhibitors of human BAZ2B bromodomain; Potency, µM (highest dose often 114 µM), for inactives: at the highest dose activity change, negative = inhibition, actives largely listed as inhibitors; 360,000 tested, 4.4% active; Q9UIF8; AID 504333; AlphaScreen BAZ2B-H3K14Ac peptide displacement; note: % is set by controls: 0 for no effect and ±100 for the full control effect; nearly all actives have a fitted effect of over 60% in size
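Protein-peptide AlphaScreen: BAZ2B 50 nM, b-H3K14Ac 50 nM, 1x PBS pH 7.4 + 0.01% Tween-20. Preincubation 30 min RT; cpd 30 min RT (top 110 uM); beads 20 min RT, light-protected.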
Sfp PPTase inh = Sfp phosphopantetheinyl transferase inhibition; Q9F4F7; Biochemical Sfp PPTase activity, qHTS; Potency, µM, for the others: largest response in the series, negative = inhibition, actives largely listed as inhibitors; 310,000 tested, 3.5% active;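 note: the enzyme is Sfp with the accession as filed and its product quenches rhodamine fluorescence; 0% = enzyme reaction without inhibitor and -100% = no enzyme wells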
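Fluorescence-quenching assay: 15 nM Sfp-PPTase preincubated 15 min at room temperature with compound, then 5 uM rhodamine-CoA and 12.5 uM BHQ-2-labelled YbbR peptide added. Fluorescence (ex 525/em 598 nm) read at start and after 30 min; difference gives rate.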
ALOX12 inh = inhibitors of human 12S-lipoxygenase ALOX12 | P18054 | purified 12hLO, xylenol orange hydroperoxide absorbance | Potency, µM (highest dose often 108 µM), inactives show at the highest dose activity change, negative = inhibition, usual class: inhibitors | 580,000 tested, 1.1% active | AID 1671190; note: % is set by controls: 0 for no effect and ±100 for the full control effect
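Hydroperoxide product was detected by ferrous iron/xylenol orange as the 573 to 405 nm absorbance ratio. Arachidonic acid at 40 uM (final) was turned over for 30 min at room temperature by 150 nM human 12hLO, pH 7.0 Hepes buffer, after 15 min compound preincubation.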
Numbers without * were called inactive; ? = inconclusive; nt = no result given; [ ] = dose if it differs, or a comment. Only some compounds are listed: those with a hit (about 8.7% of all), similar ones and a draw of the others. Calls come from the whole dose curve; as a rule, active = well fitted curve in the direction sought with a large enough effect; inconclusive = small, poorly fitted or top-dose-only effect, or another doubt; inactive = no such curve, though single readings can be large; an effect the other way counts as inactive or inconclusive. Potency is the fitted concentration of half-maximal effect.

SMILES	HP1b binding inh	G9a inh	JMJD2A Tudor	BAZ2B block	Sfp PPTase inh	ALOX12 inh
CCCCCc1ccc(OCCC[n+]2ccccc2)c(CCCCC)c1	-7%	nt	-16%	-5%	16µM*	?
COc1ccc(Nc2ccc(S(=O)(=O)N3CCCCC3)cc2[N+](=O)[O-])cc1OC	?	7.1µM*	?	10µM*	4%	5%
CC1Cc2ccccc2N1C(=O)c1ccc(N2CCCC2)c([N+](=O)[O-])c1 (stereo not drawn)	-15%	?	45µM*	25µM*	-10%	-1%
CCOC(=O)c1c(CN2CCOCC2)n(-c2ccccc2)c2cc(Br)c(O)c(CN(C)C)c12	-20%	?	?	-5%	5%	495%
COc1ccc(NC(=O)CN2C(=O)NC3(CCS(=O)(=O)CC3)C2=O)cc1	nt	nt	nt	nt	nt	-10%
O=C(c1ccccc1SCc1cn2ccccc2n1)N1CCN(c2nccs2)CC1	nt	nt	nt	nt	nt	4%
Cc1ccc2[nH]c(=O)c(CN(Cc3ccccc3)Cc3nnnn3C3CCCC3)cc2c1	9%	-43%[12.7 µM]	?	?	40µM*	?
CC(=O)c1ccc(Sc2ccccc2)c([N+](=O)[O-])c1	?	22µM*	?	?	-1%	-14%
O=C1Nc2ccccc2Oc2cc(Oc3ccccc3)ccc21	?	?	50µM*	45µM*	nt	4%
OC(CN1CCOCC1)Cn1c2c(c3ccccc31)CCCC2 (stereo not drawn)	6%	?	?	?	5%	?
O=C(NC(Cc1ccccc1)C(=O)N1CCN(c2ccccc2O)CC1)c1ccccc1 (stereo not drawn)	25%	50µM*	-26%	-22%	nt	-1%
CCN(CC)c1ccc(NC(=O)c2ccc3c(c2)OCO3)cc1	?	6.3µM*	?	45µM*	-17%	?
Cc1cc(C)c(S(=O)(=O)Nc2ccc(-c3cn4ccccc4n3)cc2)c(C)c1	-10%	?	?	?	-10%	23%
O=C(NCC(c1ccco1)N1CCc2ccccc21)c1ccccc1F (stereo not drawn)	?	56µM*	?	?	nt	-9%
O=C(NCCCN1CCOCC1)C1CCN(S(=O)(=O)c2cccc(Cl)c2Cl)CC1	10%	15%[0.501 µM]	-7%	13%	nt	-17%
CCCCCCC(=O)Nc1nc(C)c(-c2csc(Nc3cc(OC)ccc3OC)n2)s1	-13%	?	50µM*	?	11%	-21%
Cc1ccc(S(=O)(=O)NCc2c(C)nn(Cc3ccccc3)c2C)cc1	nt	nt	nt	nt	nt	4%
O=[N+]([O-])c1ccc(N/N=C/c2ccc(O)c(O)c2O)c(S(=O)(=O)N2CCOCC2)c1	20µM*	nt	45µM*	32µM*	7.1µM*	-3%
CC1CCN(S(=O)(=O)c2cc(C(=O)NCc3ccc(N(C)C)cc3)n(C)c2)CC1	-9%[57 µM]	10µM*	56µM*	35µM*	nt	-23%
COc1ccccc1-n1c(-c2ccccc2)c[nH]c1=S	9%	0.89µM*	?	?	10µM*	?
CCOC(=O)c1ccc(CC(=O)c2ccc(O)c(O)c2O)o1	?	nt	-100%	32µM*	6.3µM*	?
O=C(CCCSc1nc2ccccc2s1)Nc1ccc(F)cc1	nt	nt	nt	nt	nt	2%
O=C(NCc1cc(Br)cc(Br)c1OC(=O)c1ccccc1[N+](=O)[O-])c1ccccc1	-3%	40µM*	-31%	-24%	17%	-20%
O=C(CCCN1C(=O)/C(=C\c2cccs2)SC1=S)Nc1ccc(C(=O)O)cc1	-6%	-40%	-31%	?	-1%	-22%
O=C(NCCN1CCC(n2c(=O)[nH]c3ccccc32)CC1)c1ccc(F)cc1	nt	nt	nt	nt	nt	35µM*
SMILES	HP1b binding inh	G9a inh	JMJD2A Tudor	BAZ2B block	Sfp PPTase inh	ALOX12 inh
Cc1cnc(C(=O)Nc2nnc(C3CC3)s2)cn1	17%	5.6µM*	-7%	?	?	?
O=C(c1ccc([N+](=O)[O-])o1)N1CCc2ccccc2C1	12%	-30%	-10%	-27%	9%	-8%
CCOC(=O)N/N=C(C)/C=C/c1ccccc1	29%	19%[59 µM]	-6%	0%	17%	-2%
O=C(O)c1ccc(COc2ccc(F)c(Cl)c2)o1	nt	nt	nt	nt	nt	1%
O=C(NCC1CCCO1)C1CCN(C(=O)c2ncn3c2COC(c2ccc(F)cc2)C3)CC1 (stereo not drawn)	nt	nt	nt	nt	nt	24%
COc1ccc2cc(CNc3ccc(OC)c(OC)c3)c(=O)n(CC(=O)Nc3ccc(C)cc3)c2c1	23%	2.8µM*	2%	-13%	nt	0%
CC1(C)C(c2cccs2)=[N+]([O-])C2(CCCCC/C2=N\O)N1O (stereo not drawn)	8%	-49%[59 µM]	-8%	-4%	-2%	0%
CCOC(=O)C(NC(C)=O)C(=O)OCC	nt	nt	nt	nt	nt	-4%
Cc1ccsc1C1CC(=O)Nc2ccccc2S1 (stereo not drawn)	31%	-5%	-15%	-24%	6%	492%
CC1CCC(NC(=O)COc2ccc(C(=O)c3ccccc3)cc2)CC1 (stereo not drawn)	11%	9%[59 µM]	-12%	-3%	-6%	0%
COc1ccc(Nc2nc(N)c([N+](=O)[O-])c(N3CCOCC3)n2)cc1	22%	?	?	?	-1%	0%
NS(=O)(=O)c1ccc(NC(=O)Cc2cccs2)cc1	4%	-5%[59 µM]	-7%	2%	11%	9%
COC(=O)c1cccc(N2C(=O)C(Cl)=C(N3CCOCC3)C2=O)c1	62%	50µM*	-32%	-9%	-25%	-22%
OC(CN1c2ccccc2Sc2ccccc21)Cn1nnc2ccccc21 (stereo not drawn)	?	20µM*	?	-3%	-9%	19%
CCCNC(=O)COC(=O)/C=C/c1cccc(F)c1	18%	11%	-2%	-11%	24%	-3%
O=C(Cn1cccc1-c1nc(-c2ccc(F)cc2)no1)NCc1ccc(Cl)cc1	nt	nt	nt	nt	nt	-1%
Cc1ccc2c(c1)B(O)c1cc(C)ccc1O2	nt	nt	nt	nt	nt	-25%
COc1cc(C(=O)N2CCN(C(=O)c3ccccc3)CC2)cc(OC)c1OC	26%	?	-14%	13%	4%	9%[57.4 µM]
CCc1ccc(C(=O)C(C)OC(=O)c2ccc3c(c2)CCCC3)cc1 (stereo not drawn)	nt	nt	nt	nt	nt	-8%
Cc1ccccc1[C@H]1[C@@H](C(=O)NCCC(=O)O)C[C@@](C)(C(=O)O)N1C	nt	nt	nt	nt	nt	19%
C/C(=N\NC(=S)NCCc1ccccc1)c1cccs1	?	?	?	35µM*	7%	45µM*
COc1ccc(OC)c(Nc2nc(N(C)c3ccccc3)nc(N)c2[N+](=O)[O-])c1	-17%	35µM*	?	?	-6%	6%
COc1ccc(C(=O)N2CCOc3ccc(CCC(N)=O)cc3C2)cc1F	nt	nt	nt	nt	nt	-2%
COc1cccc(-c2cc(=O)c3cc(NC(=O)c4ccc(Cl)cc4)ccc3[nH]2)c1	13%	50µM*	-15%	-28%	9%	?
CC(C)C(c1nnnn1Cc1cccs1)N1CCN(C(=O)c2ccco2)CC1 (stereo not drawn)	-16%	nt	?	-8%	18µM*	?
COc1ccc([C@@H]2c3c(C)nn(-c4ccccc4)c3NC(=O)[C@H]2NC(=O)c2ccc(Cl)cc2)cc1	nt	nt	nt	nt	nt	18%
